Columns and labels:
Experiment in all cases: PBM binding z-score (relative to random genomic background probes); higher = stronger binding; sequences stand for … in GC…GCGATTGACAGCGTAGAATGAAGG
[1] = system: RARb homodimer (NR concentration 270 nM)
Procedure, shortened: (§1)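 The probes on custom Agilent 4×180K protein-binding microarrays were double-stranded, with 34-nt variable regions bearing direct-repeat seeds, single-nucleotide variants, half-site ablations and random human genomic background sequences. Incubation lasted 1 h with ligand-free nuclear receptor dimers in PBS pH 7.4, 2% milk, 0.02% Triton X-100, 1 mM DTT, 0.2 mg/mL BSA and 0.4 mg/ml salmon testes DNA. Antibodies against each partner (one per run) detected bound dimers, and fluorescence scans were regression-normalized. Binding z-scores take the random background probes as reference.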

[2] = system: RARg:RXRa (NR concentration 270 nM, RXRa partner concentration 90 nM)
Procedure, shortened: as §1

[3] = system: RARg homodimer (NR concentration 270 nM)
Procedure, shortened: as §1

[4] = system: RXRa DBDmut IVT, anti-RXR (DBD mutation: RXRa K156A/R161A, NR concentration 90 nM)
Procedure, shortened: as §1

[5] = system: RXRa homodimer (NR concentration 180 nM)
Procedure, shortened: as §1

[6] = system: THRa:RXRa (NR concentration 90 nM, RXRa partner concentration 90 nM)
Procedure, shortened: as §1

[7] = system: THRa homodimer (NR concentration 90 nM)
Procedure, shortened: as §1

[8] = system: VDR homodimer (NR concentration 270 nM)
Procedure, shortened: as §1

Row | Sequence | PBM binding z-score [1] | PBM binding z-score [2] | PBM binding z-score [3] | PBM binding z-score [4] | PBM binding z-score [5] | PBM binding z-score [6] | PBM binding z-score [7] | PBM binding z-score [8]
1 | TCATATAGGTAAGGGTGAAAGTCGAACGATATGA | 0.703 | 0.914 | 0.595 | 0.475 | 1.36 | 0.89 | -0.108 | -0.201
2 | TCTTGTAGATCAAAGATTAAGAAAGCCGAAGCCT | -1.12 | 0.0193 | -0.33 | 0.517 | 0.241 | -0.201 | -0.962 | -0.417
3 | CCAGACAGGTGAGAAGGTAACGCAGCCTCGATTA | 0.798 | 0.793 | 0.415 | 0.201 | 0.556 | 0.331 | 0.41 | -0.143
4 | ACTAGCAGGCCAAGTATGGGTCACTCAAACAAAG | 2.24 | 2.53 | 1.63 | -0.279 | 1.11 | 0.976 | -0.26 | 0.0355
5 | CTGACTGGGGCAGAAAGGTTACCATACCATCCGG | 2.57 | 2.08 | 1.66 | -0.154 | 1.88 | 1.34 | -0.00368 | 0.339
6 | CCTACTGGCCCACGAAAGGTCATTGATTCAGTGA | 4.47 | 4.32 | 3.95 | 0.693 | 4.79 | 3.02 | 1.16 | 2.69
7 | TAGCCTGGGTCATGCGGGCCAGTATAGTGTCGGC | 2.5 | 3.64 | 3.37 | -0.265 | 3.11 | 2.46 | -0.102 | 0.606
8 | CCAGACAGGAGAAAGGTAACTCAGTCTGGTACGC | 0.0408 | 0.115 | -0.016 | -0.0562 | 0.502 | -0.00788 | -0.183 | -0.102
9 | CAACCAAGGTGAACAAGGTCGTTGATTACTATTC | 2.25 | 1.9 | 1.64 | 1.49 | 2.07 | 3.44 | 2.06 | 2.59
10 | CATACAGGGTCAGCTAGGCCAGACTAGGGACGGC | 3.19 | 4.5 | 4.67 | 1.37 | 3.99 | 3.16 | 1.06 | 1.2
11 | TCTATTAGTTGAAGGGCAGCCGACGAGTCCGTTT | 0.841 | 0.303 | 0.318 | 1.74 | 0.258 | 0.00646 | 0.0713 | 1.27
12 | ATCGAAAGGTCGAGGTTAGTATAGAGAAAGGGAA | 2.8 | 4.49 | 4.52 | 1.18 | 4.37 | 2.51 | 0.341 | 0.514
13 | ATATGTAGGTTCTCGGGTCATTCAGTTTGCGCAT | 2.61 | 2.47 | 1.7 | 2.28 | 2.88 | 3.46 | 3.29 | 4.65
14 | TCGAGTCGGTTAGGGGCATTCAGAATGGCGTCGA | 0.345 | -0.19 | -0.321 | 0.196 | 0.0404 | 1.38 | -0.39 | 1.12
15 | CCGACTGGGGCATAAGGTAACCATAAGCCAGCCC | 0.572 | 0.385 | 0.436 | -0.779 | 0.252 | 1.72 | 1.34 | -0.312
16 | TCGAGTAGGTTACCCATGGGGCATTCAGCTTTCT | 0.802 | 1.61 | 0.414 | 0.106 | 0.689 | 0.2 | -0.507 | -0.557
17 | CAGGCTAGGTCAGGGCCAGTATAGGAGGAACGTT | 2.77 | 3.07 | 4.16 | -0.54 | 1.45 | 1.95 | 0.49 | 0.035
18 | TAGCCTAGGTCATGCAGGGGCCAGTATAGAAAGC | 3.35 | 6.15 | 4.48 | 0.31 | 3.12 | 3.29 | 0.474 | 0.435
19 | TCTTGTAGATCAAAGGTTGAGAAAGCCGAAGCCT | 0.0942 | 0.326 | -0.192 | 0.518 | 1.08 | 0.142 | -0.747 | -0.223
20 | CCGGCTGGGGCATAAGGTTACCATAAGCCAGCCC | 1.62 | 1.83 | 1.05 | -1.59 | 0.983 | 1.93 | 0.912 | -0.374
21 | AGTCAAAGTTCAATAGGTAACGTAAGATTCAGCT | 3.98 | 5.19 | 5.37 | 4.02 | 3.85 | 1.72 | 0.00177 | 3.4
22 | ATTAGCAGGCCAAGGGTCACTCAAGATTAGTCCG | 3.64 | 4.22 | 3.71 | 0.43 | 4.3 | 2.7 | 0.321 | 0.941
23 | CAGACTGGGGCAGAAAGGTTACCATACCATCCGG | 2.4 | 2.09 | 1.85 | -0.43 | 1.98 | 1.29 | -0.421 | 0.0589
24 | TCATATAGGTAATTCAGGTGAAAGTCGGCATCTA | 0.654 | 0.323 | 0.241 | 1.73 | 0.923 | 2.52 | 1.8 | 0.399
25 | CCTTCTGGGCCATCAGGTCATTGATATCAACGTT | 2.61 | 2.3 | 2.36 | 0.59 | 1.46 | 3.19 | 2.98 | 1.83
26 | TGAATGAGGTTAAAGATCAGGGGACGTGGCGTCG | 1.02 | 2.29 | 1.31 | 1.01 | 3.57 | 2.83 | 0.742 | 0.974
27 | CGGACTGGGGCAGAAAGGTTACCATACCATCCGG | 2.51 | 1.79 | 1.69 | -0.693 | 1.85 | 1.29 | -0.00516 | 0.148
28 | ACTTACGGGTCAACGAGGTTGTAGCACGCGTATA | 3.03 | 5.34 | 4.57 | 2.44 | 5.59 | 3.38 | 0.417 | 2.86

From the supplement of paper PMC6555819
